Values joined by “and” are separate entries in the source; they are usually repeats but may differ in a detail not shown here. Equal entries are not always repeated. Active and inactive are the calls of the source.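 How the source made its calls, unless noted: active means mean z-score across replicates of 1.96 or higher in either the MELAS or the Rieske mutant cell line; inactive means the rest.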
Columns and labels:
[1] = viability loss with induced miR-34 in A549 – imaging, A549 dox-inducible miR-34, nuclei and caspase counts, primary screen (AID 1347080;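 active means compounds whose cell count with miR-34 switched on is under 0.7 times the count with it off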); conditions: A549 miR-34 inducible, Hoechst nuclei count, 48 h
[2] = MELAS cybrid and Rieske KO viability enhancers – cell-based, MELAS cybrids, Rieske KO mouse fibroblasts, CellTiter-Glo, primary screen (AID 1508586); conditions: low glucose;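 further: z relative to plate mean and SD of compound and empty wells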
[3] = stronger effect = lower value, cell number ratio, induced over uninduced
[4] = measured here: relative caspase fold change +Dox/-Dox
[5] = measured here: total cells with miR-34 induction, stronger effect = lower value
[6] = measured here: total cells without miR-34 induction
[7] = MELAS cybrid survival, CellTiter-Glo 48 h, stronger effect = higher value
[8] = Rieske KO mouse fibroblast survival, CellTiter-Glo 72 h
Further: test concentration not given here.

Row | SMILES | fold change [1, 3] | fold change [1, 4] | cell count [1, 5] | cell count [1, 6] | z-score [2, 7] | z-score [2, 8]
1 | C=C1C(=CC=C2CCC[C@]3(C)C(C(C)CCCC(C)C)CC[C@@H]23)CC(O)CC1O (stereo partly drawn) | 0.908 (inactive) | 0.753 | 6380 | 7020 | 0.162 (inactive) | 0.335
2 | Cc1c(Cc2ccc3ccccc3n2)c2cc(F)ccc2n1CC(=O)O | 0.985 (inactive) | 0.424 | 6920 | 7030 | 0.326 (inactive) | -0.0715
3 | CC(NC(=O)CCc1nc2ccccc2c(=O)[nH]1)c1ccccc1 (stereo not drawn) | 0.914 (inactive) | 0.487 | 8620 | 9430 | -0.406 (inactive) | -0.138
4 | COC1C(=O)[C@]2(C)C(OC)C[C@H]3OC[C@@]3(OC(C)=O)[C@H]2C(OC(=O)c2ccccc2)[C@@]2(O)CC(OC(=O)C(O)C(NC(=O)OC(C)(C)C)c3ccccc3)C(C)=C1C2(C)C (stereo partly drawn) | 1.03 (inactive) | 0.843 | 2690 | 2620 | 1.6 (inactive) | -0.148
5 | CC1OC(O)C(O)C(O)C1O (stereo not drawn) | 0.984 (inactive) | 1 | 7230 | 7350 | -0.0523 (inactive) | -0.0922
6 | C[C@]12C=CC(=O)C=C1CC[C@H]1[C@@H]3CC(O)[C@@](O)(C(=O)CO)[C@@]3(C)CC(O)[C@]12F (stereo partly drawn) | 0.898 (inactive) | 0.627 | 5780 | 6430 | 0.159 (inactive) | -0.119
7 | CC(C)C(C(=O)Nc1ccc(C(=O)NO)cc1)c1ccccc1 (stereo not drawn) | 0.964 (inactive) | 0.891 | 1000 | 1040 | 2.39 (active) | 0.0158
8 | CC(C)(C)OC(=O)NC1CCCCCC=CC2C[C@@]2(C(=O)NS(=O)(=O)C2CC2)NC(=O)C2CC(OC(=O)N3Cc4cccc(F)c4C3)CN2C1=O (stereo partly drawn) | 0.897 (inactive) | 1.55 | 6840 | 7630 | -0.451 (inactive) | 0.469
9 | C[C@]12CC[C@H]3c4ccc(O)cc4CC[C@H]3[C@@H]1CCC2O (stereo partly drawn) | 0.784 (inactive) | 0.957 | 6520 | 8310 | -0.389 (inactive) | -0.286
10 | CC1=C(C(=O)O)N2C(=O)C(NC(=O)C(N)c3ccccc3)[C@@H]2SC1 (stereo partly drawn) | 0.987 (inactive) | 0.849 | 7060 | 7150 | -0.417 (inactive) | 0.0723
11 | N#CCC(C1CCCC1)n1cc(-c2ncnc3[nH]ccc23)cn1 (stereo not drawn) | 1.03 (inactive) and 0.94 (inactive) | 0.563 and 1.09 | 8730 and 7580 | 8490 and 8060 | -0.347 (inactive) and -0.642 (inactive) | 0.0258 and -0.766
12 | O=C(CS(=O)Cc1ccco1)NCC=CCOc1cc(CN2CCCCC2)ccn1 (stereo not drawn) | 0.878 (inactive) | 0.735 | 8120 | 9240 | -0.242 (inactive) | -0.613
13 | C[C@]12CCC(=O)C=C1[C@@H]1C[C@@H]1[C@H]1[C@@H]3[C@@H]4C[C@@H]4[C@]4(CCC(=O)O4)[C@@]3(C)CC[C@H]12 | 0.956 (inactive) | 0.848 | 6880 | 7200 | -0.459 (inactive) | 0.378
14 | CC(C)c1nc(CN(C)C(=O)NC(CCN2CCOCC2)C(=O)NC(CCC(Cc2ccccc2)NC(=O)OCc2cncs2)Cc2ccccc2)cs1 (stereo not drawn) | 0.977 (inactive) | 0.47 | 5730 | 5860 | -0.312 (inactive) | -0.261
15 | CCn1c(N)c(C(=O)NC)c(=O)c2ccc(C#C[C@@](C)(O)COC)nc21 | 0.913 (inactive) | 0.578 | 6630 | 7260 | -0.356 (inactive) | -0.157
16 | COc1ccc2cc1Oc1ccc(cc1)C[C@@H]1c3c(cc4c(c3Oc3cc5c(cc3OC)CCN(C)[C@@H]5C2)OCO4)CCN1C | 0.966 (inactive) | 1.15 | 4290 | 4440 | -0.206 (inactive) | -0.161
17 | Cc1ccccc1CN1C2=NCCN2C(=O)C2=C1CCN(Cc1ccccc1)C2 | 0.955 (inactive) | 0.31 | 8710 | 9120 | -0.516 (inactive) | 0.0586

Row | SMILES | fold change [1, 3] | fold change [1, 4] | cell count [1, 5] | cell count [1, 6] | z-score [2, 7] | z-score [2, 8]
18 | Nc1nc(=O)n(C2CSC(CO)O2)cc1F (stereo not drawn) | 0.88 (inactive) | 0.906 | 7840 | 8920 | -0.288 (inactive) | 0.564
19 | Cc1ccc(C(=O)N(CCCN)C(c2nc3cc(Cl)ccc3c(=O)n2Cc2ccccc2)C(C)C)cc1 (stereo not drawn) | 0.993 (inactive) | 0.877 | 1340 | 1350 | 0.859 (inactive) | -0.608
20 | O=C(C=Cc1ccccc1)NC(NC(=S)Nc1cccc2cccnc12)C(Cl)(Cl)Cl (stereo not drawn) | 0.979 (inactive) | 0.343 | 6780 | 6920 | -0.276 (inactive) | 0.21
21 | C[C@]12C[C@@]3(O)O[C@@H](O1)[C@]1(COC(=O)c4ccccc4)[C@H]3C[C@@]12OC1OC(CO)C(O)C(O)C1O (stereo partly drawn) | 0.87 (inactive) | 0.575 | 8970 | 10300 | -0.445 (inactive) | -0.113
22 | COc1cc(F)c(F)c(Nc2ccc(I)cc2F)c1NS(=O)(=O)C1(CC(O)CO)CC1 (stereo not drawn) | 0.923 (inactive) | 0.76 | 2970 | 3220 | -0.764 (inactive) | -0.645
23 | Cc1cc(OCCCS(C)(=O)=O)cc(C)c1-c1cccc(COc2ccc3c(c2)OCC3CC(=O)O)c1 (stereo not drawn) | 0.928 (inactive) | 0.766 | 7480 | 8070 | -0.428 (inactive) | 0.0224
24 | CNC1C(O)C(NC)[C@H]2O[C@@]3(O)C(=O)CC(C)O[C@H]3O[C@@H]2C1O (stereo partly drawn) | 1.01 (inactive) | 0.997 | 9590 | 9460 | -0.277 (inactive) | 0.762
25 | CCN1C(=CC(C)=O)Sc2ccc(OC)cc21 | 0.889 (inactive) | 0.354 | 6850 | 7700 | 0.342 (inactive) | 1.67
26 | O=C1c2c(O)cccc2[C@H]([C@@H]2OC(CO)C(O)C(O)C2O)c2cc(CO)cc(O)c21 (stereo partly drawn) | 0.88 (inactive) | 0.843 | 8560 | 9720 | -0.344 (inactive) | -0.143
27 | CC1C(NC(=O)C(=NOC(C)(C)C(=O)O)c2csc(N)n2)C(=O)N1S(=O)(=O)O (stereo not drawn) | 0.929 (inactive) | 0.823 | 7110 | 7650 | -0.398 (inactive) | 0.579
28 | O=C(O)C(S)=Cc1c[nH]c2ccc(F)cc12 | 0.952 (inactive) | 0.47 | 7180 | 7550 | -0.325 (inactive) | -0.491
29 | CCC1OC(=O)C(C)C(OC2C[C@@](C)(OC)C(O)C(C)O2)C(C)C(OC2OC(C)CC(N(C)C)C2O)[C@@](C)(O)CC(C)[C@@H]2NC(COCCOC)OC(C2C)[C@]1(C)O (stereo partly drawn) | 0.923 (inactive) | 0.895 | 8840 | 9580 | -0.208 (inactive) | -0.128
30 | Cc1nc(Nc2n[nH]c3c2CN(C(=O)NC(CN(C)C)c2ccccc2)C3(C)C)c2sccc2n1 (stereo not drawn) | 1.06 (inactive) | 0.274 | 1510 | 1420 | 0.106 (inactive) | -7.7
31 | CC1O[C@@H](OC2C(Oc3cc(O)c(C(=O)CCc4ccc(O)cc4)c(O)c3)OC(CO)C(O)C2O)C(O)C(O)C1O (stereo partly drawn) | 0.973 (inactive) | 0.587 | 8080 | 8300 | -0.155 (inactive) | -0.191
32 | CC1C[C@H]2[C@@H]3CC(F)C4=CC(=O)C=C[C@]4(C)[C@]3(F)C(O)C[C@]2(C)[C@@]1(O)C(=O)CO (stereo partly drawn) | 0.843 (inactive) | 1.01 | 4530 | 5380 | -0.358 (inactive) | -0.303
33 | NC(=O)c1cnc(NC2CCCCC2N)nc1Nc1cccc(-n2nccn2)c1 (stereo not drawn) | 0.82 (inactive) | 0.778 | 1580 | 1920 | -0.344 (inactive) | -1.57
